Vif-A3F inh – blocks the Vif interaction with APOBEC3F; Potency, µM (highest dose often 46.1 µM); HeLa A3F-eYFP + Vif (tagged APOBEC3F with the HIV-1 protein that degrades it), YFP fluorescence increase; 390,000 compounds, 0.2% hits; AID 602313; also: nearly all actives have a fitted effect of over 65% in size
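HeLa cells stably expressing A3F-eYFP plus Vif, plated and incubated overnight at 37 deg C, then exposed to compounds overnight at 37 deg C. Blocked degradation read as raised yellow fluorescence (Ex 488/Em 500-530).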
ALOX12 inh – blocks human arachidonate 12S-lipoxygenase. P18054. purified 12hLO, xylenol orange hydroperoxide absorbance. Potency, µM (highest dose often 108 µM), most hits filed as inhibitors. 580,000 compounds, 1.1% hits. AID 1671190
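Purified human 12hLO (150 nM final) in 25 mM Hepes, 0.01% Triton X-100, pH 7.0 was preincubated 15 min at room temperature with compound. Then 40 uM arachidonic acid was added, 30 min. Hydroperoxide was read by Fe-XO absorbance ratio 573/405 nm.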
TRPML1 agonist – human mucolipin-1 channel agonism; TRPML1-expressing cells, Ca2+ dye fluorescence, FDSS; activation, % (test concentration not listed); 410,000 compounds, 0.12% hits; in the data active = activation above about 50%; inconclusive = mostly about 30% to 49%
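Cells: TRPML1-DL, 1X Tet inducer, ~16 h at 37 degrees C/5% CO2. Dye: ABD Ca8 no-wash + quencher, 45-90 min RT. Read: 10 s baseline, compound add, 110 s agonist phase; 54-4 EC80 (4uM final), 110 s antagonist phase.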
Glioma ERSR ind – induces the endoplasmic reticulum stress response in human glioma cells. U87-MG GRP78 promoter luciferase reporter, 16 h. Potency, µM, actives largely listed as activators. 420,000 compounds, 0.02% hits; also: series mostly up to about 76 µM; nearly all actives have a fitted effect of over 35% in size
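Stably transfected U87-MG human glioma cells carrying a GRP78-based luminescent sensor were seeded at 1000 cells/well, pin-dosed with compounds and incubated 16 h. Luciferase reagent was then added, and end-point luminescence was read after 10 min at room temperature.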
Vif-APOBEC3G blk – blocks the Vif interaction with human APOBEC3G | Q9HC16 | HeLa A3G-eYFP + Vif (tagged APOBEC3G with the HIV-1 protein that degrades it), YFP fluorescence, overnight | 410,000 compounds, 0.076% hits | Potency, µM (series often up to 46.1 µM), most hits filed as inhibitors; also: nearly all actives have a fitted effect of over 60% in size
Target sequence (Q9HC16 whole entry, looked up): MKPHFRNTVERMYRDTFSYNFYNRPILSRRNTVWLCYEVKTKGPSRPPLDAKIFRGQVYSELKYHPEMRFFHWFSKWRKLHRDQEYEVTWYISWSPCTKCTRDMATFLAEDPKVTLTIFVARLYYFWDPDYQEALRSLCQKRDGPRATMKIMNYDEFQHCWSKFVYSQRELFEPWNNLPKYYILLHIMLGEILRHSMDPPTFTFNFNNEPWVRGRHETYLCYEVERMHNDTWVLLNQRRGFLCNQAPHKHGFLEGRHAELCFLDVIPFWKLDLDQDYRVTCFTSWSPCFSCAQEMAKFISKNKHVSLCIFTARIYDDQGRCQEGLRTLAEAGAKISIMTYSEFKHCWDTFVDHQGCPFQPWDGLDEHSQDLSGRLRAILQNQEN
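Read-out is eYFP fluorescence (Ex 488/Em 500-530) from Vif-expressing HeLa A3G-eYFP cells; more signal means A3G escaped Vif-mediated degradation. Cells plated overnight, compound pinned in, incubated overnight at 37 deg C.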
TRPML1 inh – inhibitors of human TRPML1 channel. TRPML1-inducible cells, Ca2+ dye fluorescence, FDSS; hits give low values; inhibition of EC80 agonist-evoked calcium signal. activity change, negative = inhibition, % (test concentration not listed). 390,000 compounds, 0.02% hits. Q9GZU1; in the data active = activity change below about -50%; inconclusive = between about -30% and that limit;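 also: stimulus is agonist 54-4 at its EC80 concentration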
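Calcium fluorescence in TRPML1-DL cells induced overnight with Tet: a 110 s read after compound pin addition, then a 110 s antagonist read after challenge with 54-4 at 4 uM final (EC80).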
Each line names hits and unclear results; the compound was inactive in the other large screens; ! = not active in a repeat. A selection: hits, their analogues and other compounds. The true share with any hit is near 1.3%. Unless noted, calls follow the shape of the dose curve; as a rule, active = well fitted curve in the direction sought with a large enough effect; inconclusive = small, poorly fitted or top-dose-only effect, or another doubt; inactive = no such curve, though single readings can be large; an effect the other way counts as inactive or inconclusive.

C(=C\c1ccccc1)/C=N/Nc1nc2ccccc2s1	none
S=C(NCc1ccco1)Nc1ccccn1	Vif-A3F inh inconclusive, ALOX12 inh inconclusive
Cc1ccc(-c2cc(C(=O)Nc3cccc(S(=O)(=O)N(C)C)c3)c3ccccc3n2)o1	ALOX12 inh 6.31µM
COc1ccc2oc(=O)c(/C(C)=N/Nc3ccccc3)cc2c1	ALOX12 inh 32µM
Cc1nn2c(c1-c1ccccc1C(C)C)N(CCC(C)C)CCC2	ALOX12 inh 50µM (no result: Vif-A3F inh, TRPML1 agonist, Glioma ERSR ind, Vif-APOBEC3G blk, TRPML1 inh)
Cc1ccc(NC(=S)NNC(=S)Nc2ccc(C)cc2)cc1	ALOX12 inh inconclusive, Vif-APOBEC3G blk inconclusive
Cc1nn2c(c1-c1cccnc1N1CCOCC1)N(CCc1ccccc1)CCC2	ALOX12 inh 20µM (no result: Vif-A3F inh, TRPML1 agonist, Glioma ERSR ind, Vif-APOBEC3G blk, TRPML1 inh)
CSc1nc2c(c(=O)[nH]c(=O)n2C)n1Cc1cccc(C)c1	none (no result: Vif-A3F inh, TRPML1 agonist, Glioma ERSR ind, Vif-APOBEC3G blk, TRPML1 inh)
Cc1ccc2c(c1)Sc1c(ccc3ccccc13)N2	Vif-A3F inh 22.4µM, ALOX12 inh inconclusive, Vif-APOBEC3G blk inconclusive
O=C(COC(=O)c1ccccc1I)c1ccc([N+](=O)[O-])cc1	none (no result: Vif-A3F inh, TRPML1 agonist, Glioma ERSR ind, Vif-APOBEC3G blk, TRPML1 inh)
CC1Sc2ccc(C(=O)Nc3nc(-c4ccc(F)cc4)cs3)cc2NC1=O (stereo not drawn)	none (no result: Vif-A3F inh, TRPML1 agonist, Glioma ERSR ind, Vif-APOBEC3G blk, TRPML1 inh)
Cc1cccc(NC(=O)C(Sc2ccccc2)c2ccccc2)c1C (stereo not drawn)	none (no result: Vif-A3F inh, TRPML1 agonist, Glioma ERSR ind, Vif-APOBEC3G blk, TRPML1 inh)
O=Cc1cccn1-c1cccc(F)c1	none (no result: Vif-A3F inh, TRPML1 agonist, Glioma ERSR ind, Vif-APOBEC3G blk, TRPML1 inh)
O=C1C=CC(=O)N1c1ccc2ccccc2c1	ALOX12 inh 40µM
N#Cc1ccc(/C=N/Nc2ccc(F)cc2)cc1	ALOX12 inh 15.8µM (no result: Vif-A3F inh, TRPML1 agonist, Glioma ERSR ind, Vif-APOBEC3G blk, TRPML1 inh)
Cn1cccc1/C=N\NC(=O)C1COc2ccccc2O1 (stereo not drawn)	TRPML1 agonist 85
CC1=C[C@@H](CNC(=O)c2ccccc2)[C@H](C(C)C)C[C@H]1Cc1nc2ccccc2n1C	none (no result: Vif-A3F inh, TRPML1 agonist, Glioma ERSR ind, Vif-APOBEC3G blk, TRPML1 inh)
CC(=O)Nc1cccc(-c2csc(CN3CCCC(C)(NC(C)=O)C3)c2)c1 (stereo not drawn)	none (no result: Vif-A3F inh, TRPML1 agonist, Glioma ERSR ind, Vif-APOBEC3G blk, TRPML1 inh)
FC(F)(F)c1ccccc1Cc1c(-c2cccc(Cl)c2)nc2ccc(Br)cn12	ALOX12 inh inconclusive (no result: Vif-A3F inh, TRPML1 inh)
CCCCn1c(=O)c(CCc2ccccc2)nc2c1c(=O)[nH]c(=O)n2Cc1ccccc1	ALOX12 inh 35.5µM (no result: Vif-A3F inh, TRPML1 agonist, Glioma ERSR ind, Vif-APOBEC3G blk, TRPML1 inh)
COCCN1C(=O)CO[C@H]2CN(c3ncccn3)C[C@H]21	ALOX12 inh 50µM (no result: Vif-A3F inh, TRPML1 agonist, Glioma ERSR ind, Vif-APOBEC3G blk, TRPML1 inh)
C=CCc1ccc(-c2ccc(OCCCCCCCCCC)c(F)c2)nc1	none (no result: Vif-A3F inh, TRPML1 agonist, Glioma ERSR ind, Vif-APOBEC3G blk, TRPML1 inh)
Cc1cccc2c1NC1(CCCC1)CC2C (stereo not drawn)	none
CC(C)c1ccc(Cn2ccc3c4c(N)nc(NC5CC5)nc4ccc32)cc1	ALOX12 inh 21.7µM! (no result: Vif-A3F inh, TRPML1 agonist, Vif-APOBEC3G blk, TRPML1 inh)
Nc1nc(N)c2c(ccc3c2ccn3Cc2cccc([N+](=O)[O-])c2)n1	ALOX12 inh inconclusive, Vif-APOBEC3G blk inconclusive (no result: Vif-A3F inh, TRPML1 inh)
COc1cc2oc(=O)c(CC(=O)NC3CC3)c(C)c2cc1Cl	none (no result: Vif-A3F inh, TRPML1 agonist, Glioma ERSR ind, Vif-APOBEC3G blk, TRPML1 inh)
Cc1ccc2c(c1C)NC(C)CC2C (stereo not drawn)	ALOX12 inh 4.47µM!

High-throughput results (PubChem)
